Laboratory results: the supplement of paper PMC11732987, “Enantioselective OTUD7B fragment discovery through chemoproteomics screening and high-throughput optimisation” (Communications Chemistry, 2025)

Key:
Assay in all cases: log2 ratio of Biotin-Ahx-Ub-VS probe labelling (fragment/DMSO); higher = less target engagement (more negative = stronger competition), active = hit call of the paper (q ≤ 0.05, log2 ratio ≤ -1)
Details in all cases: compound concentration: 200 uM; treatment time: 3 h
OTUD6B = biological target: T1, OTUD6B (UniProt Q8N6M0)
T1 sequence (whole entry): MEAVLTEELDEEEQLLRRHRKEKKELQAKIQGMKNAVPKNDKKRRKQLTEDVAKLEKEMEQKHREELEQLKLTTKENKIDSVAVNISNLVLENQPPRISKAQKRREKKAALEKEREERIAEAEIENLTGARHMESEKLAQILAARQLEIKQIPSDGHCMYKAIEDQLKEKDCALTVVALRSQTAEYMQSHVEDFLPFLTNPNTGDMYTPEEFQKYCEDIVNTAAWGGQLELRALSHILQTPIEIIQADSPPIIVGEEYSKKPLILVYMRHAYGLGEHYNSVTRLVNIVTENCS
Outline: (§1)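 Fragment (200 µM) or vehicle was incubated for 3 h with triplicate HEK293T lysate samples of 495 µg, which were then treated with Biotin-Ahx-Ub-VS at 0.5 µM final for 1 h. Labelled DUBs were enriched on NeutrAvidin, digested with LysC and trypsin, and analysed by diaPASEF LC-MS/MS. Values are average log2 fragment/vehicle ratios from an unpaired t-test on global-median-normalised Spectronaut label-free quantities, using proteins with ≥2 unique peptides.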

OTUD7B = biological target: T2, OTUD7B (UniProt Q6GQQ9)
T2 sequence (whole entry): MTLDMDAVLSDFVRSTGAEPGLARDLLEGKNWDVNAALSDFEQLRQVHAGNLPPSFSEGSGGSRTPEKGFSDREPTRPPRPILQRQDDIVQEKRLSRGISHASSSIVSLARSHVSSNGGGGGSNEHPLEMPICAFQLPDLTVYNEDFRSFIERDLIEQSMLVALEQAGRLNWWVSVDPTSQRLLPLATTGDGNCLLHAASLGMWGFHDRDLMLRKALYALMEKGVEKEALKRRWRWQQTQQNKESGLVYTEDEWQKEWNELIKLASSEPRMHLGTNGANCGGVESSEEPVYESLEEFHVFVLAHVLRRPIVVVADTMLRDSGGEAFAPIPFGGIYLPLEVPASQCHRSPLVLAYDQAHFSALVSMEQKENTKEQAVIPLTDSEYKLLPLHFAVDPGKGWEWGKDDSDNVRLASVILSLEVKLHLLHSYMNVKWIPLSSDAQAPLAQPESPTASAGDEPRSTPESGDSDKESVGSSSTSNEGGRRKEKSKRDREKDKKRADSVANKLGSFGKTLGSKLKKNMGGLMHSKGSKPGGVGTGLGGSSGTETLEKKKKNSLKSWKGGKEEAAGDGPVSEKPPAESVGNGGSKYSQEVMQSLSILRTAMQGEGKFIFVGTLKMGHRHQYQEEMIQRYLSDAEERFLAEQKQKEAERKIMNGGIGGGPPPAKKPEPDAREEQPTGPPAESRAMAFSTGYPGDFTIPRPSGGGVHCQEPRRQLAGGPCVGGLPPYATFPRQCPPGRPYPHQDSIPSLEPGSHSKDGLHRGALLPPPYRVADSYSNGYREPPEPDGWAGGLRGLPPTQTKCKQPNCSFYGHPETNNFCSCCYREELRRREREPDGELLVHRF
Outline: as §1

PRPF8 = PRPF8 (UniProt Q6P2Q9)
Outline: as §1

PSMD7 = biological target: T3, PSMD7 (UniProt P51665)
T3 sequence (whole entry): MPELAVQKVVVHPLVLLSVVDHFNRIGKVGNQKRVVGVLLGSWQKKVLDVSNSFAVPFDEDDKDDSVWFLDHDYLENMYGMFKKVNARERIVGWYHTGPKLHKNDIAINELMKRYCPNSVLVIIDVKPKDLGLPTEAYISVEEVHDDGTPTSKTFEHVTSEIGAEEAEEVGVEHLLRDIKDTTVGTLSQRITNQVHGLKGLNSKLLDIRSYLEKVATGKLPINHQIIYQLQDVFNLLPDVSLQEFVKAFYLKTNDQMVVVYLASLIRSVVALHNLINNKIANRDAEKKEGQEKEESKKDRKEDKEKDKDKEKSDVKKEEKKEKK
Outline: as §1

UCHL1 = UCHL1 (UniProt P09936)
Sequence of UCHL1 (P09936 whole entry, looked up): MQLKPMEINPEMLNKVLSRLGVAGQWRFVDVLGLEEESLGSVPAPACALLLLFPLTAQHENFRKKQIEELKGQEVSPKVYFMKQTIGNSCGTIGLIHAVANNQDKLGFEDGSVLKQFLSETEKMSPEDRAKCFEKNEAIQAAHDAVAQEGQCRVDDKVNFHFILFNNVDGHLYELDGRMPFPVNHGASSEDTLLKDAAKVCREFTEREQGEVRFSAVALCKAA
Outline: as §1

UCHL3 = biological target: T4, UCHL3 (UniProt P15374)
T4 sequence (whole entry): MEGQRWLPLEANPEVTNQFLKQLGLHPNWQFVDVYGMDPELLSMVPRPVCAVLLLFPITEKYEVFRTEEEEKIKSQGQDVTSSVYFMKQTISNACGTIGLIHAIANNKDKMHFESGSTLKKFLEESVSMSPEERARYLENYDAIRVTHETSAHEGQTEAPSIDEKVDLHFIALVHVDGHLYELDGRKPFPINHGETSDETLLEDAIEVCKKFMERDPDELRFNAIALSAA
Outline: as §1

UCHL5 = biological target: T5, UCHL5 (UniProt Q9Y5K5)
T5 sequence (whole entry): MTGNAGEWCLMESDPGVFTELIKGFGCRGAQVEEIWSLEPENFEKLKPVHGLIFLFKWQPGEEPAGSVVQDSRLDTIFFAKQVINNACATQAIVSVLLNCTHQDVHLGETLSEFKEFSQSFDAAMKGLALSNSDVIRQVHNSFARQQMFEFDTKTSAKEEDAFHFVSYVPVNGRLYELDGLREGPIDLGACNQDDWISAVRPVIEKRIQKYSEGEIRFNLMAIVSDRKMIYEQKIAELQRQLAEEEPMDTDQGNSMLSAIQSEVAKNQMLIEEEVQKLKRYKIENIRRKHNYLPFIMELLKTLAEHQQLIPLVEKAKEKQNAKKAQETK
Outline: as §1

USP10 = USP10 (UniProt Q14694)
Sequence of USP10 (Q14694 whole entry): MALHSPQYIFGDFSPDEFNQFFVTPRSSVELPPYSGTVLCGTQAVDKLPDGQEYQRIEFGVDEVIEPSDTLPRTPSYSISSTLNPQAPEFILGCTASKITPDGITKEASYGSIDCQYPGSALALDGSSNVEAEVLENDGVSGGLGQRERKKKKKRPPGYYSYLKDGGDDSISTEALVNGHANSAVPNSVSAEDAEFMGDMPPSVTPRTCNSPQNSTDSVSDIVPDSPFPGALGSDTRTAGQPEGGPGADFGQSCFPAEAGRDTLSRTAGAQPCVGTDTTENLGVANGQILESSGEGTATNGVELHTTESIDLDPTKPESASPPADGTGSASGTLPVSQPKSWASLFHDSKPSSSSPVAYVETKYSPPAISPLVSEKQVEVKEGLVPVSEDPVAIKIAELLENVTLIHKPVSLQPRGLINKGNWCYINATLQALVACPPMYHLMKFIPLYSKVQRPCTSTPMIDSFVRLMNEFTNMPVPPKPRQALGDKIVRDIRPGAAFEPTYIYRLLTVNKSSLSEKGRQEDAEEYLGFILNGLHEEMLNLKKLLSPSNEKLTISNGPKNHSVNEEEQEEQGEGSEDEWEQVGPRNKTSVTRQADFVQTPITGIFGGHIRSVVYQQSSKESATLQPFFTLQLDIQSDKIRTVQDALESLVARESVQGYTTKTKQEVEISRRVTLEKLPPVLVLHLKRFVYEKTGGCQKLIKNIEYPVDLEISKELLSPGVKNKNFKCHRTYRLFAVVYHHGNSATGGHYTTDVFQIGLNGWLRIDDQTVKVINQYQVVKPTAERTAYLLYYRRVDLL
Outline: as §1

USP15 = biological target: T6, USP15 (UniProt Q9Y4E8)
T6 sequence (whole entry): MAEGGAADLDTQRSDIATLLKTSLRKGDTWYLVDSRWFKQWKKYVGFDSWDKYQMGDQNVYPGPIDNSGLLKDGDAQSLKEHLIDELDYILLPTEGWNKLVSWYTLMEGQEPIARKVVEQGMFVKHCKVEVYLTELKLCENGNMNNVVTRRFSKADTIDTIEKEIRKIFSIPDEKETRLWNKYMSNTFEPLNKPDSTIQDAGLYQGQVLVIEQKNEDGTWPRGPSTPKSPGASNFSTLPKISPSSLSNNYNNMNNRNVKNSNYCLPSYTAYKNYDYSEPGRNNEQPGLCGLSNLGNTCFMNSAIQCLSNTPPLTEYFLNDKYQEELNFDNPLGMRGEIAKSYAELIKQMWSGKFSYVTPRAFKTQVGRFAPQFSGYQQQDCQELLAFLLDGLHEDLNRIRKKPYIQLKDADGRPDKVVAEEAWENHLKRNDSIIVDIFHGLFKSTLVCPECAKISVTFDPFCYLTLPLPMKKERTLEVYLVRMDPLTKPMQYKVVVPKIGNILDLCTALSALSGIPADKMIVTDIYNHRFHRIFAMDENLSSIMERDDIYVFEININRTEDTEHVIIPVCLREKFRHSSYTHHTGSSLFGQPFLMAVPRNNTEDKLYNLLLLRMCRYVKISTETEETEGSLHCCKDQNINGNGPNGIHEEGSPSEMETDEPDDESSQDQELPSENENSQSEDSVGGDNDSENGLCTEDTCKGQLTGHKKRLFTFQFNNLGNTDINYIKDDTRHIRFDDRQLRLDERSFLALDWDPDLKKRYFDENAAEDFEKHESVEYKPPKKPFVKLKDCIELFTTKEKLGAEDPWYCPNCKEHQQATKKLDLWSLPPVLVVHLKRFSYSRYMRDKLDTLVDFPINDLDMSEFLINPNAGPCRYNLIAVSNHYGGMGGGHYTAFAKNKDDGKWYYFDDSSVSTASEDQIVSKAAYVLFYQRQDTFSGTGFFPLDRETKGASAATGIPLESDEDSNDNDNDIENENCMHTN
Outline: as §1

USP16 = USP16 (UniProt Q9Y5T5)
Sequence of USP16 (Q9Y5T5 whole entry, looked up): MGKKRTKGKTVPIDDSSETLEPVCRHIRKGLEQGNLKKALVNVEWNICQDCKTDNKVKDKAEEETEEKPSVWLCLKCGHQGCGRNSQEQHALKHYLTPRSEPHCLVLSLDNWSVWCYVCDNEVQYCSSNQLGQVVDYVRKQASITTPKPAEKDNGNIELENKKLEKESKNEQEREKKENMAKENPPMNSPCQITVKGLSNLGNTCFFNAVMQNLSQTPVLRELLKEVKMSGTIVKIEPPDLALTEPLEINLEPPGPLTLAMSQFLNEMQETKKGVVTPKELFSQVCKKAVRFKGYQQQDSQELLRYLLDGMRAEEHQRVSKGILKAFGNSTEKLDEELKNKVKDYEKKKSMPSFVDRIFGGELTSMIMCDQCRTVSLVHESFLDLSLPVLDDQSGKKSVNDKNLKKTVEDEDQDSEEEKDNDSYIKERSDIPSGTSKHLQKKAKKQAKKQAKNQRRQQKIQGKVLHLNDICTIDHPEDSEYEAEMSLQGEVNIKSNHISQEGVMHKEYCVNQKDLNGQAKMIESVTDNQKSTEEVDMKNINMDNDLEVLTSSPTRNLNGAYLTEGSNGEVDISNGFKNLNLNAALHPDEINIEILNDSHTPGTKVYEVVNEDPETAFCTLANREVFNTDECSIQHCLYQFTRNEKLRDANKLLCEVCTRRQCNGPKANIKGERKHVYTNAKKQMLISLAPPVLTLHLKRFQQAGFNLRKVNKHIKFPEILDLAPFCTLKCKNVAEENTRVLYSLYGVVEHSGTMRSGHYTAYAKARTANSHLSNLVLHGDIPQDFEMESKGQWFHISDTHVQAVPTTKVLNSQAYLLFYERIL
Outline: as §1

Measured: log2 ratio of Biotin-Ahx-Ub-VS probe labelling

CN(Cc1nc2ccccc2[nH]1)C(=O)CCl.Cl
inactive: OTUD6B -0.0126 | OTUD7B -0.039 | PRPF8 0.00724 | PSMD7 -0.142 | UCHL1 0.185 | UCHL3 0.504 | UCHL5 -0.121 | USP10 -0.14 | USP15 -0.17 | USP16 -0.572
